Results reported in the supplement of paper PMC10498489.
Screen size: about 2,300 compounds; about 330 (14%) showed activity.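 Rule for the calls: active = median modified Z-score above 1.96; inactive = 1.96 or below.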 These entries were drawn from the full list.

Each molecule was assayed on HepG2 Srxn1-GFP reporter cells (+30 nM CDDO-Me) (assay: Srxn1-GFP intensity median modified Z-score relative to plate median; higher = stronger NRF2 / oxidative stress reporter activation, active = hit call of the paper). Conditions: 10 µM; exposure time: 24h.
How it was run: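 HepG2 Srxn1-GFP BAC reporter cells (20,000 per well, 96-well plates) were co-exposed to an NRF2 activator at 30 nM and compound at 10 μM (≤0.1% DMSO) for 24 h in three replicate plates. After formaldehyde fixation and Hoechst staining, confocal images were analysed per cell for cytoplasmic GFP, excluding images with under 100 cells. The value is the median over replicates of the per-plate modified Z-score of GFP intensity. Scaling used 1.4826 × median absolute deviation.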

Srxn1-GFP intensity median modified Z-score, active:
Cc1cc2nc3ccc(N(C)C)cc3[s+]c2cc1N [euspeclibcmpd1030] 9
CC(=O)C12OC(C)(c3ccccc3)OC1CC1C3CC=C4CC(=O)CCC4(C)C3CCC12C (stereo unspecified) [euspeclibcmpd1961] 5.88
O=C1/C(=C\c2cccs2)CC/C1=C\c1cccs1 2.51
C=CCOC(=O)C1=C(C)NC(C)=C(C(=O)OCC=C)C1/C=C/c1ccccc1 4.92
C=CCSCC=C [euspeclibcmpd1525] 2.8
CC12CCC(=O)N1C(C(=O)NCCCNS(C)(=O)=O)CS2 (stereo unspecified) 2.02

Srxn1-GFP intensity median modified Z-score, inactive:
CN1C/C(=C/c2cccs2)C(=O)/C(=C/c2cccs2)C1 1.25
Cc1ccc(Cl)c2cccnc12 1.45
COC(=O)c1cc(OC)c(=O)c2c(OC)c(OC)ccc2c1 [euspeclibcmpd2293] -0.421
COC(=O)C(Cc1ccccc1)NC(=O)C(N)CC(=O)O (stereo unspecified) [euspeclibcmpd740] -0.355
CC(=O)OCC[C@H](C)CCC=C(C)C [euspeclibcmpd1610] 1.13
CCN(CC)CCNC(=O)COc1ccc(OC)cc1 [euspeclibcmpd2435] -0.25
CS(=O)(=O)OCCCCOS(C)(=O)=O [euspeclibcmpd40] 1.41
CC1CC[C@@]2(OC1)O[C@H]1CC3C4CC[C@@H]5C[C@@H](O)CC[C@]5(C)C4CC[C@]3(C)[C@H]1[C@@H]2C (stereo partly specified) [euspeclibcmpd2070] -0.402
CC(C)C(N)C(=O)OCC(CO)OCn1cnc2c(=O)[nH]c(=N)[nH]c21 (stereo unspecified) [euspeclibcmpd624] -0.125
O=C(c1ccc(OCCN2CCCCC2)cc1)c1c(-c2ccc(O)cc2)sc2cc(O)ccc12 [euspeclibcmpd831] -0.702
COc1cc(O)c(C(C)=O)c(OC)c1 [euspeclibcmpd1575] -0.474
O=C(O)CCCCC(=O)O [euspeclibcmpd2456] 0.307
CNC(Cc1ccccc1)C(=O)O (stereo unspecified) 1.21
CC(C)=CCC=C(C)C=Cc1c(C)c(O)c2ccccc2c1O [euspeclibcmpd1484] -0.304
O=C(O)C1=CC(=C(c2ccc(O)c(C(=O)O)c2)c2ccc(O)c(C(=O)O)c2)C=CC1=O [euspeclibcmpd1741] -0.835
O=C(O)c1cc(=O)c2ccccc2o1 [euspeclibcmpd1112] -0.193
Cc1cc2nc3c(=O)[nH]c(=O)nc-3n(C[C@@H](O)[C@@H](O)[C@@H](O)CO)c2cc1C [euspeclibcmpd751] -0.238
C[C@]12CCC(=O)CC1=CCC1C2C(=O)C[C@@]2(C)C1CC[C@]2(O)C(=O)CO (stereo partly specified) [euspeclibcmpd1248] -0.459
O=C(O)CC(O)(CC(=O)O)C(=O)O [euspeclibcmpd2464] -0.363
O=C(O)CC(O)(CC(=O)O)C(=O)O [euspeclibcmpd2462] 0.449
CC(=O)C1CCC2C3=CC=C4CC(=O)CC[C@@]4(C)C3CC[C@]12C (stereo partly specified) [euspeclibcmpd815] 1.45
CO[C@@]1(NC(=O)CSCC#N)C(=O)N2C(C(=O)O)=C(CSc3nnnn3C)CSC21 (stereo partly specified) [euspeclibcmpd2252] 1.04
CCN(CC)CCOC(=O)c1ccc(N)cc1 [euspeclibcmpd248] -0.882
COC(=O)CCC(C)C1CCC2C3CC[C@@H]4C[C@H](O)CC[C@]4(C)C3C[C@H](O)[C@]12C (stereo partly drawn) [euspeclibcmpd1611] -0.0244
Cc1cnc(C(=O)O)c[n+]1[O-] [euspeclibcmpd1196] -0.419
